Measurements as given in PubChem BioAssay AID504845 (National Center for Advancing Translational Sciences (NCATS), 2011).
Values joined by “and” are separate entries in the source; they are usually repeats but may differ in a detail not shown here. Equal entries are not always repeated. About 150 (0.038%) of roughly 390,000 compounds were called active. Another 3% or so got no clear call; they are omitted. The call rests on the fitted dose curve; in most records, active means well fitted inhibition curve with a large enough effect; inconclusive means small, poorly fitted or top-dose-only effect; inactive means no such curve, though single readings can be large or run the other way. This excerpt belongs to a sample that is enriched for actives. The source holds several records for some structures; these can differ, active in one and inactive in another.

target: Regulator of G-protein signaling 4 (Homo sapiens) (UniProt P49798); assay: Inhibitors of Regulator of G Protein Signaling (RGS) 4: qHTS; details: Transcreener GDP fluorescence polarization, RGS4-accelerated GTP hydrolysis; series mostly up to 114 µM; activity change, negative = inhibition: at the top concentration; further: nearly all actives have a fitted effect of over 75% in size
Sequence (P49798 whole entry, looked up, the tested form may be a part): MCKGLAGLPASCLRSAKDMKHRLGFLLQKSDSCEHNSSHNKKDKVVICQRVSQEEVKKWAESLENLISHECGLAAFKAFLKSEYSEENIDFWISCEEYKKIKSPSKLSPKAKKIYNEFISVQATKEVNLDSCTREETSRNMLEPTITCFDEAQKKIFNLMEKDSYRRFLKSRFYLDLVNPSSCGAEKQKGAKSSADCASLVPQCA
Source text: G-protein-coupled receptors (GPCRs) are well-established targets for drug discovery and development. Members of the "regulator of G-protein signaling" (RGS)-protein superfamily have recently emerged as critical modulators of specific GPCR signaling pathways. […] Combining specific RGS domain inhibitors with existing GPCR agonists should potentiate cellular responses and could also increase the specificity of action of existing therapeutics. Small molecule modulators of RGS domain activity should also have clinical utility in inhibiting or potentiating the actions of endogenous GPCR agonists. In particular, the diversity of RGS proteins with highly localized and dynamically regulated distributions in the human brain makes this family of proteins attractive targets for pharmacotherapy of central nervous system (CNS) disorders such as Parkinson's disease, schizophrenia, and anxiety.
This assay was used to screen the NIH Molecular Libraries Small Molecule Repository (MLSMR) in order to identify a small molecule that inhibits RGS4.
NIH Chemical Genomics Center [NCGC]
NIH Molecular Libraries Probe Centers Network [MLPCN]
Assay Submitter (PI): David Siderovski, University of North Carolina Chapel Hill (School of Medicine)
Two microliters of 500nM (2x working concentration) is dispensed into black medium-binding solid-bottom Kalypsys plates. Then with the Kalypsys pintool 23nl of control and compounds are transferred; the control compound is […] CCG-4986 (working concentration). After a 10 minute incubation at room temperature 2ul of antibody is added with the Kalypsys dispenser; (-)RGS4/Transcreener GDP solution in columns 3 and 4 which consisted of 10nM (2x working concentration) Alexa633, 20uM GTP, and 20 ug/ml GDP antibody and (+)RGS4/Transcreener GDP solution in columns 1,2, and 5 to 48 which consists of 900nM RGS4 (2x working concentration), 10nM Alexa633, 20 ug/ml GDP antibody. The plate is centrifuged at 1000 RPM for 15 seconds to remove any possible bubbles and then incubated for 5 minutes at ambient room temperature. An initial fluorescent polarization read (620 nm/688 nm) is performed on the Envision before the plate is incubated for 90 minutes at 30 deg C at a relative humidity of 80%. The plate is once more centrifuged at 1000 RPM for 15 seconds and another Envision fluorescent polarization (620 nm/688 nm) read is carried out.
On the % scale 0 is the no-effect control and ±100 the full control effect; potency means the concentration at half of the fitted maximal effect.

Activity change, negative = inhibition, inactive:
CCNS(=O)(=O)c1ccc(NC(=O)CSc2nc(-c3ccco3)cc(C(F)(F)F)n2)cc1 1.04%
O=S(=O)(Nc1cccc2cccnc12)c1cccc2cccnc12 9.93%
Cc1c(CCNC(=O)c2ccc(C(F)(F)F)cc2)sc2nc(-c3ccc(F)cc3)nn12 -4.84%
Cc1cc(OCC(=O)Nc2ncn[nH]2)c(C)c(C)c1Br -27.4%
Cn1c(C(=O)N2CCC(C(=O)N3CCN(c4ccccc4)CC3)CC2)cc2sccc21 8.86%
Cc1cccc(-n2c(SCC(N)=O)nc3c(oc4ccccc43)c2=O)c1 -0.746%
Cc1ccc(N(C)C(=O)C2CCN(S(=O)(=O)c3ccc4c(c3)CCCN4C(=O)C3CCC3)CC2)cc1 -18.2%
O=C(Nc1cc(C(F)(F)F)ccc1Cl)c1ccc2c(c1)CCN2S(=O)(=O)c1ccccc1 0.535%
O=C(Nc1c(C(=O)N2CCN(c3ccc(F)cc3)CC2)oc2ccccc12)c1ccco1 12.6%
CCOC(=O)c1c(C)[nH]c(CCC(=O)NCCCN2CCN(c3cccc(Cl)c3)CC2)c1C -21.8%
Cc1ccc(F)cc1S(=O)(=O)N1CCC(c2nc3ccccc3s2)CC1 -18.9%
O=C(CSCc1cnn(-c2ccccc2)c1-n1cccc1)NCc1ccccc1Br -25%
Oc1ccc(Cl)cc1C1C=C(c2ccc3c(c2)OCO3)NC(c2ccc(F)c(Br)c2)N1 (stereo unspecified) -52.5%
Cc1nc(SCC(=O)N2CCN(c3ccccc3)CC2)[nH]c(=O)c1C 19.3%
Cc1ccc2nc(/C(C#N)=C/c3ccc(-c4ccc(C(=O)OC(C)C)cc4)o3)[nH]c2c1 2.62%
CCS(=O)(=O)N(C)[C@@H]1c2cc(C#N)ccc2OC(C)(C)[C@H]1O -117% [at 56.9 µM]
Cc1ccccc1CSc1nc2c([nH]c3ccccc32)c(=O)n1C 4.27%
CCCN1CCN(CCCNC(=O)c2ccc3nc(Cc4ccccc4)oc3c2)CC1 18.4%
Cc1ccc(-n2ncc(C(=O)N(C)Cc3ccccc3)c2-n2cccc2)cc1 12.5%
COc1cccc(CNCCSc2nnnn2C)c1OCc1ccccc1Cl -5.25%
CC(C)c1ccc2oc(-c3cc(NC(=O)c4cccs4)ccc3Cl)nc2c1 -15%
CCC(=O)N1CCc2cc(Br)cc(S(=O)(=O)CCC(=O)NCCc3ccc(OC)c(OC)c3)c21 -31.3%
Cc1ccc(Cl)cc1N1CCN(S(=O)(=O)c2cc3[nH]c(=O)c(=O)[nH]c3cc2C)CC1 -20%
Cc1ccc(-c2onc(C)c2C)cc1S(=O)(=O)Nc1ccccn1 -2.85%
COc1ccc(CC(=O)NCCc2sc3nc(-c4ccc(OC)cc4)nn3c2C)cc1 23.7%
COc1ccc2ncc3c(-c4ccc(C)c(C)c4)nn(CC(=O)NC4CCCC4)c3c2c1 26.8%
O=S(=O)(c1ccc2nc(N3CCN(c4cccc(Cl)c4)CC3)ccc2c1)N1CCCCC1 -18.5%
Cc1ccccc1C(=O)N(Cc1ccc(N(C)C)cc1)CC1CCCO1 (stereo unspecified) 8.38%
O=C1C2C(c3ccccc3)CC=CC2C(c2ccoc2)N1Cc1ccccc1 (stereo unspecified) -10.6%
Cc1cccc(C(=O)NCCc2nc3ccccc3n2Cc2ccccc2Cl)c1 -14.7%
C=CC1(C)CC(=O)C2(O)C(C)(O1)C(OC(C)=O)C(O)C1C(C)(C)CCC(O)C12C (stereo unspecified) -6.89% [at 56.9 µM]
COc1ccc(Cc2nc3ccc(C(=O)NCc4ccccc4C)cc3o2)cc1 1.01%
CC(C)[C@H]1CC[C@@H](C)C[C@H]1O -127% [at 56.9 µM]
CCOc1ccccc1NC(=O)Cn1c(=O)n(-c2cccc(C)c2)c(=O)c2c1c1cc(OC)ccc1n2C 6.5%
Cc1ccc(-n2c3nc(=O)[nH]c(=O)c-3cc3c(Cl)cccc32)cc1 -2.68%
COc1ccc(OC)c(-n2nnc3c(sc4nc(C)c(Br)c(C)c43)c2=O)c1 15.3%
COc1ccc(CNC(=O)c2cc3c(=O)[nH]c4ccccc4c3s2)cc1 -9.46%
O=C1C[C@@H](c2ccc3ccccc3c2)N1S(=O)(=O)c1ccccc1[N+](=O)[O-] 3.68%
O=C(Nc1ccc2c(c1)OCO2)c1cc(-c2cccc(Cl)c2)on1 5%
CSc1nc(Nc2ccc(F)cc2)cc(-c2ccccc2)n1 5.75%
CCCSc1ncc(Cl)c(C(=O)Nc2sc3c(c2C(=O)NCCOC)CCCC3)n1 20.4%
Cc1ccc(CCNC(=O)C2CCN(c3nnc(-n4cccc4CNc4ccc(C)cc4)s3)CC2)cc1 29.4%
Cc1cccc(-c2cc(=O)c3cc(C)ccc3o2)c1 -644% [at 56.9 µM, above what the read-out allows, likely interference]
CC1CC2C3CCC4=CC(=O)C=C[C@]4(C)[C@@]3(F)[C@@H](O)C[C@]2(C)[C@@]1(O)C(=O)CO (stereo partly specified) 13.2% [at 56.9 µM]
Nc1ncnc2c1ncn2C1CC(O)C(CO)O1 (stereo unspecified) -180% [at 56.9 µM]
O=C(c1ccc(F)cc1)C1CCN(CCCCc2ccccc2)CC1 80.5% [at 56.9 µM]
Cc1ccc(C)c(N2CCN(C(=O)Cn3nc(C)c4sc5ccccc5c4c3=O)CC2)c1 -5.5%
COc1ccccc1CNC(=O)Cn1nc(C)c2nn(-c3ccc(Cl)cc3)c(C)c2c1=O 18.3%
O=C(NCCc1ccccc1)c1ccc2c(c1)N(Cc1ccc(F)cc1)C(=O)c1ccccc1S2(=O)=O -0.894%
CCN(C(=O)Cn1c(=O)nc(-c2ccccc2)c2cc(Cl)ccc21)c1cccc(C)c1 -11.5%
COCCNS(=O)(=O)c1cc(-c2nn3c(C)nnc3c3ccccc23)ccc1C -16.3%
COc1ccc(C)cc1NC(=O)CCc1c(C)nn(-c2ccc(N3CCOCC3)nn2)c1C -16%
COc1ccc(C2Nc3ccc(NC(=O)COC(C)=O)cc3C(=O)N2Cc2ccccc2)cc1COc1ccc(NC(C)=O)cc1 (stereo unspecified) 0.54%
Cc1cc(C)cc(NC(=O)c2cnc3sc(N4CCCC4)nn3c2=O)c1 -12.1%
COc1ccc(-c2c(C)c3ccc(O)c(CN4CCCC4)c3oc2=O)cc1OC -3.02%
CCC(=O)Nc1cccc(C(=O)OCc2cc(=O)n3nc(CC)sc3n2)c1 -4.68%
CSc1ccc(CCNC(=O)c2cc(C)nc3c2c(C)nn3-c2cccc(F)c2)cc1 -41%
COc1ccc(CNC(=O)Cn2nnc(-c3ccccc3F)n2)cc1 -28.6%
CC1CCCCN1S(=O)(=O)c1ccc(F)c(C(=O)Nc2ccccc2C(F)(F)F)c1 (stereo unspecified) 4.05%
COc1cccc(CNC(=O)c2ccc3c(c2)N(Cc2ccc(C(F)(F)F)cc2)C(=O)c2ccccc2S3)c1OC 20.4%
CCOC(=O)c1cccc(NC(=O)C(Cc2ccccc2)NS(=O)(=O)c2cccc3nsnc23)c1 (stereo unspecified) -4.55%
COc1cccc(N=C2SC(C(=O)Nc3cccc(Cl)c3)CC(=O)N2C)c1 (stereo unspecified) 13.4%
COC(=O)c1cc2occc2n1Cc1nc(-c2ccc(C)cc2)oc1C 12.1%
CC(C)S(=O)(=O)c1oc(-c2ccc(F)cc2)nc1S(=O)(=O)c1ccc(F)cc1 -17.3%
CCOc1ccc(NC(=O)CC2C(=O)N(c3cccc(OC)c3)C(=O)N2C2CCCCC2)cc1 (stereo unspecified) 33.4%
Cc1cc2oc(C(=O)N(Cc3ccc(Cl)cc3)Cc3ccco3)c(C)c2cc1Cl 30%
O=S(=O)(c1cccc(C(F)(F)F)c1)N1CCN(c2nc(-c3cccs3)nc3ccccc23)CC1 -10.2%
COc1cc(OC)cc(C(=O)Nc2ccc3nc(Nc4cccc(C(F)(F)F)c4)cc(C)c3c2)c1 -2.35%
CC(=O)c1cccc(NC(=O)CSc2nc3c(c(=O)[nH]2)CCC3)c1 16.8%
COC(=O)c1cccc(Cn2nnc3sc4c(c3c2=O)CCC(C(C)(C)C)C4)c1 (stereo unspecified) -10.7%
Cc1cc(OC(C)C(=O)Nc2sc3c(c2C(N)=O)CCCC3)ccc1Cl (stereo unspecified) -10.8%
CCOc1ccccc1CNC(=O)Nc1cn(CC(C)C)c(=O)c2ccccc12 5.51%
C=Cc1ccc(Cn2c(C(=O)O)c(CNC3CCCC3)c3ccc(C)cc32)cc1 8.65%
CCN(CC)CCNC(=O)c1cc2c(=O)oc3ccc(C)cc3c2s1 -2.06%
COc1cc(OC)cc(C(=O)Nc2c(C(=O)Nc3ccc(F)cc3)oc3ccccc23)c1 8%
Cc1cccc(NC(=O)CSc2ncc(-c3ccccc3)[nH]2)c1C 12.9%
NC(=O)CSc1nc2c(oc3ccccc32)c(=O)n1Cc1ccccc1 -46.5%
COc1ccc(CCn2c3c(c(=O)[nH]c2=S)CN(C(C)C)CN3)cc1OC -5.94%
COc1ccc(Cl)cc1NC(=O)C(C)Sc1nc2c(c(=O)[nH]1)CCCC2 (stereo unspecified) 30.7%
CCCCCCn1nnc2sc(-c3ccccc3)cc2c1=O -27.4%
COc1ccc(C2CC(O)(c3ccccc3)Oc3cc(C)cc(C)c32)cc1 (stereo unspecified) -13.5%
C#CCOc1ccc(C2CC(=O)Nc3c2c(C)nn3-c2nc(C)cc(C)n2)cc1 (stereo unspecified) -13.7%
CSc1ccccc1N1CCN(CCCCCC(=O)NC2CCCc3ccccc32)CC1 (stereo unspecified) 17.9% [at 56.9 µM]
O=S(=O)(NCC(c1ccccc1)N1CCc2ccccc21)c1ccccc1 (stereo unspecified) -21.4%
O=C1CC(c2ccccc2)CC2=C1C(c1ccco1)n1nc(C(F)(F)F)nc1N2 (stereo unspecified) 12.1%
CN1C(=O)c2[nH]nc(-c3ccc(F)cc3)c2C1c1ccccn1 (stereo unspecified) 0.713%
CCc1cc2c(cc3c(=O)n(CC(=O)NCc4cccc(Cl)c4)nc(CC)n32)s1 19.3%
CC(C)CC(NS(=O)(=O)c1ccc2c(c1)oc(=O)n2C)C(=O)NCc1ccccc1Cl (stereo unspecified) 9.93%
Cc1ccc(-c2cn3c(n2)sc2cc(C(=O)NCCCc4ccccc4)ccc23)cc1 17.8%

Potency, inactive:
COC(=O)c1ccccc1NC(=O)Cn1c(=O)n(-c2cccc(C(F)(F)F)c2)c(=O)c2c(C)c(C)sc21

Potency, inactive and 23.8 µM (active):
CC[C@@H]1Cc2cc(O)ccc2C2=C1c1ccc(O)cc1C[C@H]2CC
